# Assay outcomes deposited in PubChem BioAssay by National Center for Advancing Translational Sciences (NCATS).
# This is a sample that favours compounds with a hit; in the whole collection about 3.1% have one here.
# uPA generation – qHTS for Inhibitors of Cell Surface uPA Generation. cell surface uPA generation assay, qHTS. Potency, µM (highest dose often 38.3 µM), hits mostly inhibitors. 330,000 compounds, 0.31% hits; active = well fitted inhibition curve with a large enough effect; inconclusive = small, poorly fitted or top-dose-only effect; inactive = no such curve, though single readings can be large or run the other way; tested in mouse RAW 264.7 cells; also: nearly all actives have a fitted effect of over 55% in size
# TSHR antag – Antagonists of the Thyroid Stimulating Hormone Receptor: HTS campaign; activity change, negative = inhibition, % at 11.5 µM; 330,000 compounds, 0.2% hits; AID 504810, 2011; TSHR-expressing cells, TSH-stimulated cAMP HTRF, 2 h; active compounds read low;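 active = activity change below a set negative limit, meaning inhibition stronger than a set level, cut at about -70% in these data; inconclusive = activity change between two set negative limits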
#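 Competitive HTRF cAMP read-out (cryptate anti-cAMP antibody, cAMP-d2; 30 min, room temperature) in freshly harvested TSHR cells. Compounds added before TSH at EC80 (4nM final), followed by 2 hours' incubation at 37 deg C.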
# PTAP TSG101 blk – qHTS Assay for Iinhibitors of HIV-1 Budding by Blocking the Interaction of PTAP/TSG101. Tumor susceptibility gene 101 protein (Homo sapiens), Q99816. Fluorescence polarization, FITC-PTAP peptide / Tsg101 binding. Potency, µM (doses to about 115 µM), actives largely listed as inhibitors. 340,000 tested, under 10 active. AID 493005, 2010; active = well fitted inhibition curve with a large enough effect in the main read-out, with a control signal flat, not every such curve was filed as active; inconclusive = small, poorly fitted or top-dose-only effect, or effect the other way, or a change in a side signal; inactive = no such curve, though single readings can be large or run the other way
#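 Tsg101 binding domain (10 uM final) was mixed with compound and a FITC-labeled PTAP peptide (50 nM final) in HEPES pH 7.5 buffer with NaCl, Tween 20, EDTA and TCEP; fluorescence polarization was read after 20 min at r.t.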
# PLK1 PBD inh – qHTS for Inhibitors of PLK1-PDB (polo-like kinase 1 - polo-box domain): Primary Screen. 360,000 compounds, 2.8% hits. Potency, µM, actives largely listed as inhibitors. Serine/threonine-protein kinase PLK1 (Homo sapiens), P53350. Plk1 PBD binding of FITC phosphopeptide, fluorescence polarization; also: series mostly up to about 57 µM; nearly all actives have a fitted effect of over 65% in size
# VDR inhibitor – Inhibitors of the vitamin D receptor (VDR): qHTS; VDR-SRC2-3 peptide fluorescence polarization, 2 h; Vitamin D3 receptor (Homo sapiens), P11473; Potency, µM, usual class: inhibitors; 400,000 compounds, 0.93% hits; AID 504847, 2011
# Target sequence (P11473 whole entry, looked up): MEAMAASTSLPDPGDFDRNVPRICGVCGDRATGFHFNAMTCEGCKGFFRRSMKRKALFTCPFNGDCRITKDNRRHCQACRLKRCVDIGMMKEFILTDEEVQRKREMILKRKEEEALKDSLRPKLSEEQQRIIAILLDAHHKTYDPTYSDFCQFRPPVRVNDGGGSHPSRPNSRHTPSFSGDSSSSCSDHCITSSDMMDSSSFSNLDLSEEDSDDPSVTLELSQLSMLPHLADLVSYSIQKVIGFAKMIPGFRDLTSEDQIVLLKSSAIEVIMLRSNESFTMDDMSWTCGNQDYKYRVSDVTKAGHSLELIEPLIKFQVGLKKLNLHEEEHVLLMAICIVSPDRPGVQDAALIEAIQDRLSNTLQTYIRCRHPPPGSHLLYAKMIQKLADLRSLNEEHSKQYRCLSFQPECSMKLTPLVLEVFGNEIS
#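 Fluorescence polarization assay of small-molecule disruption of VDR binding to coregulator peptide SRC2-3. Compounds and controls pin-transferred, then read after 2 h incubation at ambient room temperature.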
# A number is an active result; . = inactive; ? = inconclusive; / = no result shown. Unless noted, calls follow the shape of the dose curve; as a rule, active = well fitted curve in the direction sought with a large enough effect; inconclusive = small, poorly fitted or top-dose-only effect, or another doubt; inactive = no such curve, though single readings can be large; an effect the other way counts as inactive or inconclusive.
SMILES,uPA generation,TSHR antag,PTAP TSG101 blk,PLK1 PBD inh,VDR inhibitor
O=S(=O)(c1cccc(S(=O)(=O)N2CCC(Cc3ccccc3)CC2)c1)N1CCOCC1,.,.,.,26.7µM,.
S=c1[nH]nc(COc2ccccc2)n1/N=C/c1cccc(Br)c1,.,.,.,29.9µM,.
Cc1ccc(C)c(N(C)C(=O)c2cn(C)c(=O)c3ccccc23)c1,/,/,/,/,.
CC(C)CC(=O)N1CCN(c2ccc([N+](=O)[O-])c(NCc3ccccc3)c2)CC1,.,/,.,21.2µM,.
Cc1ccc2c(c1)-n1c(nc3cc(Cl)ccc3c1=O)C(Cc1ccccc1)NC2=O (stereo not drawn),/,.,/,/,/
O=[N+]([O-])c1ccccc1C=NN1CCCCCC1,.,/,.,.,?
COc1cccc(Nc2ncc3nc(CCc4ccccc4)c(=O)n(C)c3n2)c1,/,/,/,/,.
CCN(c1ccccc1)S(=O)(=O)c1c(-c2ccc(C)cc2)csc1C(=O)OC,/,/,/,/,.
CCCCCCCCCC[n+]1cccc2c3ccccc3ccc21,0.71µM,.,.,.,.
O=C(COc1cccnc1[N+](=O)[O-])Nc1c(Cl)cccc1Cl,.,.,.,.,.
COc1ccccc1N1CCN(S(=O)(=O)c2c(C)nc3sc(C)c(C)n3c2=O)CC1,/,/,/,/,.
COc1ccccc1-c1nnc(SCC(=O)Nc2oc(C)c3c(C)n[nH]c(=O)c23)n1C,.,.,.,.,.
O=C(CN1CCN(c2ccc(F)cc2)CC1)Nc1ccc2c(c1)OCCO2,.,.,.,.,.
CCCCCCCCCCCC(=O)OCC(O)C1OCC(O)C1O (stereo not drawn),/,/,/,/,.
Cc1ccccc1CNC(=O)CCS(=O)(=O)c1cc2c3c(c1)CCN3C(=O)CC2,/,/,/,/,.
COc1ccc(CCCc2nnc(SCC(=O)Nc3ccc(C)cc3C)o2)cc1,/,/,/,/,.
CN1CCN(C(c2ccccn2)c2cc(Cl)c3cccnc3c2O)CC1 (stereo not drawn),?,.,.,9.5µM,50µM
CS(=O)(=O)N1CCC(N2CCN(Cc3ccc(F)cc3)C(=O)C2=O)CC1,/,/,/,/,.
CCOc1ccccc1C1CC(=O)Nc2cc(C)c(C)cc21 (stereo not drawn),7.1µM,.,.,.,.
Cc1ccc(-c2cc(-c3ccccc3Cl)[nH]n2)c(O)c1,.,.,.,.,.
O=C(CSc1nccn1-c1ncc(C(F)(F)F)cc1Cl)c1ccc(Br)cc1,.,.,.,2.4µM,?
CCOC(=O)c1c(NC(=O)C(C)Sc2cn(CCNC(=O)c3ccc(OC)cc3)c3ccccc23)sc2c1CCC2 (stereo not drawn),/,/,/,/,.
CCN(CC(=O)Nc1c(F)cccc1F)C(=O)Cc1ccc2c(c1)CCC2,.,.,.,16.8µM,.
O=C1C2C3C=CC(C3)C2C(=O)N1CCN1CCN(Cc2ccc([N+](=O)[O-])cc2)CC1 (stereo not drawn),.,.,.,21µM,?
COc1ccc(CCNC(=O)C(=O)NCC(c2ccco2)S(=O)(=O)c2ccc(F)cc2)cc1 (stereo not drawn),/,/,/,/,.
SMILES,uPA generation,TSHR antag,PTAP TSG101 blk,PLK1 PBD inh,VDR inhibitor
S=c1[nH]nc(COc2ccccc2)n1/N=C/C(Cl)=C/c1ccccc1,.,.,.,23.8µM,?
CCOC(=O)c1ccc(NC(=O)N2CC3CCCN3c3ccccc32)cc1 (stereo not drawn),/,/,/,/,.
CCOC(=O)[C@]12CCCC=C1N(CCC1=CCCCC1)C(=O)[C@H](CC(=O)NCCCN1CCCC1=O)C2,/,/,/,.,/
Cc1ccc(N2C(=O)CC(Sc3ccccc3C(=O)O)C2=O)cc1C (stereo not drawn),.,.,.,?,.
N/C(=N\O)c1ccc(NC(=O)c2ccc(Br)o2)cc1,.,.,.,15µM,?
COc1ccc(C(C2C(=O)CC(C)(C)CC2=O)C2C(=O)CC(C)(C)CC2=O)cc1,.,.,.,9.5µM,56µM
Cc1cc(NC(=O)C2CC2)ncc1NC(=O)c1ccccn1,.,.,.,27µM,.
CS(=O)(=O)c1ccc(Cl)c(NC(=O)Cc2ccccc2F)c1,.,.,.,26.7µM,79.4µM
CC(C)NC(=O)c1ccccc1NC(=O)C(C)Oc1ccccc1 (stereo not drawn),.,.,.,.,.
CN(CC(=O)Nc1c(Cl)cccc1Cl)C(=O)Cc1ccc2c(c1)CCC2,.,.,.,15µM,?
O=C(CSc1ccc(Br)cc1)NCC1(N2CCCCC2)CCCCC1,.,/,.,.,.
COc1ccc(Cl)cc1NC(=O)Cn1c(=O)n(Cc2ccco2)c(=O)c2ccc(C(=O)NC3CCCC3)cc21,/,/,/,/,.
COc1cccc([C@@H]2Oc3ccc(Br)cc3C[C@H]2O)c1,/,/,/,/,.
Cn1nc(-c2ccccc2)c2nc3ccccc3nc21,.,.,?,21µM,.
CCOC(=O)c1ccc(N=c2sc(C(=O)OC)cc(=O)n2-c2ccc(C(=O)OCC)cc2)cc1,?,.,.,.,?
Cn1c(Cn2c(=O)sc3ccccc32)nnc1SCC(=O)NC1CCCC1,.,.,.,23.8µM,.
Cc1ccc(C(=O)Nc2sc(C)c(-c3ccccc3)c2C(N)=O)cc1[N+](=O)[O-],.,.,.,19µM,.
COc1cccc(NC(=O)c2cnn(-c3ccccc3)c2C)c1,10µM,.,.,.,.
COC(=O)c1ccc(Cn2cc([N+](=O)[O-])cn2)cc1,.,.,.,.,.
COc1ccc(C[C@@H]2CN3C(=NC[C@@H]3Cc3ccc(O)cc3)N2C[C@H](C)NC(=O)CCC2CCCCC2)cc1,.,.,.,27µM,.
CC(=O)OCC(=O)[C@@]1(OC(C)=O)[C@H](C)C[C@H]2[C@@H]3C[C@H](F)C4=CC(=O)C=C[C@@]4(C)[C@]3(F)[C@H](O)C[C@@]21C,/,/,/,/,.
COc1ccccc1NC(=O)CC(=O)c1ccccc1,.,.,.,29.9µM,?
O=S(=O)(c1ccc(=S)[nH]c1)N1CCOCC1,.,.,.,7.52µM,.
COC(=O)C1=C(C)Nc2ccc(C)cc2S1,.,.,.,?,70.8µM
O=C(O)C(Cc1ccccc1)N1C(=O)c2c(Cl)c(Cl)c(Cl)c(Cl)c2C1=O (stereo not drawn),.,/,.,?,.
CCN(CC)C(=O)C[n+]1ccc(C(N)=O)cc1,.,.,.,27µM,.
COC1(NS(=O)(=O)c2ccc(Br)cc2)C(C)=CC(=O)C=C1C,.,.,.,6.7µM,.
S=C(NCCCN1CCOCC1)Nc1ccc(-c2nc3ccccc3[nH]2)cc1,.,.,.,23.8µM,.
Cc1cccc(-c2nnc(SCC#N)n2C)c1,.,.,.,27µM,.
Cc1ccc(CNc2ccc(-c3nc(-c4ccccn4)no3)cc2[N+](=O)[O-])cc1,/,/,/,/,.
